Molecules are shown by their SMILES. Records with an inconclusive call do not appear. The source made the active and inactive calls. Rule for the calls: active = hit-call score of the fitted dose curve at least 0.9, where 1 is the maximum; inconclusive = response in the unintended direction; inactive = score below 0.9.

Read-out in the assay: xenobiotic metabolism (CYP2C9), CYP2C9 (gene 1559)
Briefly: CLD_CYP2C9_6hr: CellzDirect (CLD) Gene Expression Assay for xenobiotic metabolism (CYP2C9) at 6 hours (AID 2283664). As for the experimental part: CLD_6hr is a cell-based, multiplexed-readout assay that uses hepatocyte, a human liver primary cell, with measurements taken at 6 hours after chemical dosing in a 96-well plate.CLD_CYP2C9_6hr is one of 16 assay component(s) measured or calculated from the CLD_6hr assay. It is designed to make measurements of mRNA induction, a form of inducible reporter, as detected with chemiluminescence signals by Quantitative Nuclease Protection Assay (qNPA) technology.Data from the assay component CLD_CYP2C9_6hr was analyzed at the endpoint, CLD_CYP2C9_6hr, in the positive analysis fitting direction relative to DMSO as the negative control and baseline of activity. Using a type of inducible reporter, gain-of-signal activity can be used to understand changes in the reporter gene as they relate to the gene CYP2C9. Furthermore, this assay endpoint can be referred to as a primary readout. To generalize the intended target to other relatable targets, this assay endpoint is annotated to the cyp intended target family, where subfamily is xenobiotic metabolism.
Human hepatocyte cultures were treated daily for two consecutive days with fresh dosing solutions containing appropriate concentrations of the 320 ToxCast chemicals (chemical identities were blinded to CellzDirect and other ToxCast collaborators), vehicle control (0.2% DMSO), and positive control inducers as summarized in Table 1. Due to the large number of treatment groups and chemicals examined, the ToxCast chemicals were divided into two groups (spanning two independent cultures of hepatocytes from separate donor preparations (Hu778: ToxCast plates 1 and 2; Hu776: ToxCast plates 3 and 4). Each preparation of human hepatocyte cultures was treated with respective vehicle control, medium only control, set of six positive controls/reference chemicals for the five hepatic receptor pathways, and a subset of eight of the ToxCast chemicals (indoxacarb, pyrithiobac-sodium, norflurazon, cyhalofop-butyl, methomyl, thiram, acetochlor, and propiconazole). These replicate data, coupled with internal replicates designed within the blinded ToxCast chemical library, provided additional data to evaluate interindividual differences between hepatocyte preparations and their potential impact on chemical profiles.Cell morphology and integrity were evaluated using phase-contrast microscopy as an indicator of hepatocyte cell health (Tyson & Green, 1987). Cultures for each treatment group (i.e., media, vehicle [0.2% DMSO], positive control inducers [multiple concentrations], and the ToxCast chemicals [multiple concentrations]) were observed and cell morphology was assessed relative to vehicle control cultures at each harvest time point (0, 6, 24, or 48 h). […] Images were evaluated at the conclusion of the study to assess changes in cell integrity and account for the effects of chemical exposure on uncharacteristic changes in concentration-dependent gene expression profiles. The results from these determinations of apparent cytotoxicity were annotated (yes/no) alongside the corresponding qNPA data for reference.At the conclusion of each treatment period, hepatocyte cultures (96-well) were washed with 1 volume of HBSS, lysed by addition of 25 ul ArrayPlate lysis buffer (HTG, Tucson, AZ), and 70 ul/well of Denaturation Oil, denatured by incubation at 95C for 10 min, and frozen at approximately -70C until analysis by nuclease protection assay (qNPA) (Roberts et al., 2007). For qNPA analysis, cell lysates were thawed at 50C for approximately 30 min, qNPA probes were added, and samples were incubated at 95C for 10 min to begin the detection process by denaturing the target RNA, dissociating the duplexes and secondary structure hybridization. At the conclusion of the hybridization period, S1 nuclease reagent was added to each sample to digest all nonprotected nucleotides at 50C for 60-90 min. […]
As for `COCC(C)N(C(=O)CCl)c1c(C)csc1C` (stereo not given), the outcome was inactive. In the case of `Nc1c(Cl)c(F)nc(OCC(=O)O)c1Cl` it was “inactive”; in that of `CC(C)N1C(=O)c2ccccc2NS1(=O)=O`, “inactive”. In the case of `C=CCOC(=O)C(C)(C)OC(=O)c1cc(-n2c(=O)cc(C(F)(F)F)n(C)c2=O)ccc1Cl` it was “inactive”; in that of `CCNC(=O)NC(=O)C(C#N)=NOC`, “inactive”; in that of `CO/N=C(/C1=NOCCO1)c1ccccc1Oc1ncnc(Oc2ccccc2Cl)c1F`, “inactive”. As for `COc1ccc(-c2ccccc2)cc1NNC(=O)OC(C)C`, the call was inactive. The result for `N#Cc1c[nH]cc1-c1cccc2c1OC(F)(F)O2` reads “inactive”; that for `N#Cc1c(Cl)cccc1Cl`, “inactive”; that for `CS(=O)(=O)c1cc(C(F)(F)F)ccc1C(=O)c1cnoc1C1CC1`, “inactive”. In the case of `OC(c1ccc(Cl)cc1)(c1ccc(Cl)cc1)C(Cl)(Cl)Cl` it was “inactive”; in that of `O=C1C2CC=CCC2C(=O)N1SC(Cl)(Cl)Cl` (stereo not given), “inactive”; in that of `CC(C)=CC1C(C(=O)OCc2coc(Cc3ccccc3)c2)C1(C)C` (stereo not given), “inactive”. In the case of `COc1cc(Cl)c(OC)cc1Cl` it was “inactive”. In the case of `CC(C)N1C(=O)N(c2ccccc2)CSC1=NC(C)(C)C`, the molecule was called inactive.

For the molecule `CCC(C)n1c(=O)[nH]c(C)c(Br)c1=O` (stereo not given), the outcome was inactive. In the case of `CC1(C)C(C(=O)OC(C#N)c2cccc(Oc3ccccc3)c2)C1(C)C` (stereo not given) it was “inactive”; in that of `Nc1c(Cl)c(Cl)nc(C(=O)O)c1Cl`, “inactive”; in that of `CCCCC(C#N)(Cn1cncn1)c1ccc(Cl)cc1` (stereo not given), “inactive”. In the case of `CCNP(=S)(OC)O/C(C)=C/C(=O)OC(C)C` (stereo not given) it was “inactive”; in that of `Cc1nc(N(C)C)nc(OC(=O)N(C)C)c1C`, “inactive”.

`COc1cc(OC)nc(NC(=O)NS(=O)(=O)c2ncccc2OCC(F)(F)F)n1`: the result was inactive. The result for `CS(=O)(=O)c1ccc(C(=O)C2C(=O)CCCC2=O)c([N+](=O)[O-])c1` reads “inactive”; that for `COP(=O)(OC)O/C(C)=C/C(=O)N(C)C`, “inactive”.

`CCOP(=S)(OCC)Oc1nc(Cl)n(C(C)C)n1`: the molecule was called inactive. The result for `CN=C=S` reads “inactive”. On to `CCOc1nc(C(Cl)(Cl)Cl)ns1`, for which the result was inactive. In the case of `CSC(=O)c1c(C(F)F)nc(C(F)(F)F)c(C(=O)SC)c1CC(C)C` it was “inactive”; in that of `CC1(C)CCC(=Cc2ccc(Cl)cc2)C1(O)Cn1cncn1` (stereo not given), “inactive”. The result for `O=C(O)c1c(Cl)ccc2cc(Cl)cnc12` reads “inactive”; that for `COC(=O)NS(=O)(=O)c1ccc(N)cc1`, “inactive”.

On to `Cc1ccc(N=CN(C)C=Nc2ccc(C)cc2C)c(C)c1`, for which the molecule was classed as inactive. Regarding `CCOc1nc(F)cc2nc(S(=O)(=O)Nc3c(Cl)cccc3Cl)nn12`, the molecule was called inactive. In the case of `COCC(=O)N(c1c(C)cccc1C)C(C)C(=O)OC` (stereo not given) it was “inactive”; in that of `CCOP(=O)(OCC)Oc1nc(Cl)c(Cl)cc1Cl`, “inactive”.

Source of the values: PubChem BioAssay (EPA / NIEHS).
